± gives the standard deviation.
What was measured:
[1] = system: MILI (PIWIL2) piRISC loaded with L1MC piRNA (26 nt); test: pre-steady-state target cleavage rate (min^-1); guide: L1MC piRNA 5'p-UAACUAAAUACUAUGCAAGCUGUAGG; higher = faster piRNA-guided slicing of the target;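 further: 1 nM active piRISC with 0.1 nM target library at 33 °C single turnover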
In short: (§1)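 Cleave-'n-Seq measured uncleaved targets by sequencing after a transcribed, DNA-blocked target RNA library […] was mixed with 1 nM active affinity-purified piRISC holding one synthetic guide, with or without 500 nM GTSF1 partner protein, at 33 °C in HEPES–potassium acetate buffer for 0–8 or 0–960 min. Counts were normalised to depth and to weakly complementary targets, three trials were pooled, and k3 was capped at 0.0001 min^-1. A burst-and-steady-state fit gave the pre-steady-state cleavage rate.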

[2] = system: EfPiwi piRISC loaded with L1MC piRNA (26 nt); test: pre-steady-state target cleavage rate (min^-1); auxiliary factor: 500 nM Ephydatia muelleri Gtsf1; guide: L1MC piRNA 5'p-UAACUAAAUACUAUGCAAGCUGUAGG; MIWI and MILI are mouse PIWI proteins and EfPiwi is from a freshwater sponge; tags in brackets are library labels; higher = faster piRNA-guided slicing of the target
In short: as §1

[3] = auxiliary factor: 500 nM mouse GTSF1
[4] = auxiliary factor: none (no GTSF1)

Row | Sequence | pre-steady-state target cleavage rate [1, 3] | pre-steady-state target cleavage rate [1, 4] | pre-steady-state target cleavage rate [2]
1 | UCCUGGAAAAGCUUGCAUAGUAUUUAGUUA | 0.249 ± 0.019 | 0.00809 ± 0.0029 | 0.0119 ± 0.0039
2 | UCCUGCUACAGCUUGCAAAGUAUUAAGUUA | 0.146 ± 0.019 | 0.00367 ± 0.0025 | 0.00445 ± 0.0021
3 | UCCUGGAUGAGCUUCGCAUAGUAUUUAGUUA | 0.258 ± 0.02 | 0.00539 ± 0.0022 | 0.0219 ± 0.0059
4 | UCCUGGAUCAGCUUGUAUAGUAUUUAGUUA | 0.301 ± 0.015 | 0.0104 ± 0.0028 | 0.104 ± 0.021
5 | UCCUGGAUGUCCUGGCAUAGUAUUUAGUUA | 0.066 ± 0.013 | 0.00414 ± 0.0026 | 0.0055 ± 0.0047
6 | UCCUGGAUCAGCUAGCAUAGUAUUUAGUUA | 0.236 ± 0.012 | 0.00845 ± 0.0024 | 0.0313 ± 0.009
7 | UCCUCCUUCAGCUUGCAUAGUAUUUUGUUA | 0.139 ± 0.021 | 0.00287 ± 0.002 | 0.00463 ± 0.0027
8 | UCCUGCUACACGAUGCAUAGUAUUUAGUUA | 0.241 ± 0.022 | 0.00624 ± 0.0023 | 0.00905 ± 0.0024
9 | UCCUGGAUCAGCAUGCAUACUAUUUAGUUA | 0.0724 ± 0.0079 | 0.00491 ± 0.0019 | 0.00409 ± 0.0018
10 | UCCUGGUACAGCAUGCAUAGUAUUAAGUUA | 0.292 ± 0.06 | 0.0046 ± 0.003 | 0.00442 ± 0.002
11 | UCCUGGAUGAGCUUUCAUAGUAUUUAGUUA | 0.15 ± 0.018 | 0.00493 ± 0.0026 | 0.00433 ± 0.0018
12 | UCCUGCAACAGCUUGCAUAGUAUUAAGUUA | 0.344 ± 0.039 | 0.00432 ± 0.0031 | 0.00881 ± 0.0022
13 | UCCUGGAUGAGGUUGCAUAGUAUUUAGUUA | 0.129 ± 0.015 | 0.0136 ± 0.0032 | 0.00786 ± 0.0024
14 | UCCUCCUACAGCUUUGCAUAGUAUUUAGUUA | 0.291 ± 0.017 | 0.00758 ± 0.0021 | 0.123 ± 0.036
15 | UCCUCCUAACAGCUUGCAUAGUAUUUAGUUA | 0.213 ± 0.018 | 0.0084 ± 0.0021 | 0.0133 ± 0.0051
16 | UCCUCCUACAAGCUUGCAUAGUAUUUAGUUA | 0.222 ± 0.016 | 0.00894 ± 0.0024 | 0.0104 ± 0.0039
17 | UCCUCCUACAGCUUGCCUAGUAUUUAGUUA | 0.253 ± 0.022 | 0.00736 ± 0.002 | 0.0514 ± 0.014
18 | UCCUGGUACUAGCUUGCAUAGUAUUUAGUUA | 0.068 ± 0.021 | 0.00943 ± 0.003 | 0.00885 ± 0.0038
19 | UCCUGGAUGUCCUUGCAUAGUAUUUAUUUA | 0.0674 ± 0.018 | 0.00292 ± 0.0029 | 0.00464 ± 0.0036
20 | UCCUCCUCAGCUUGCAUAGUAUUUAGUUA | 0.258 ± 0.015 | 0.00784 ± 0.0019 | 0.0735 ± 0.017
21 | UCCUGGAUGUCCUAUGCAUAGUAUUUAGUUA | 0.0987 ± 0.02 | 0.00575 ± 0.0022 | 0.00508 ± 0.0022
22 | UCCUGGUACACCUUGCAUAGUAUUUAGUAA | 0.182 ± 0.043 | 0.00413 ± 0.0031 | 0.00351 ± 0.0028
23 | UCCUGGAUGUCGAUGCAUAGUACUUAGUUA | 0.025 ± 0.0066 | 0.0058 ± 0.0019 | 0.00454 ± 0.0029
24 | UCCUGGAACAGCUUGCUUAGUAUAUAGUUA | 0.241 ± 0.02 | 0.00532 ± 0.0022 | 0.0104 ± 0.0048
25 | UCCUGGAUGAGGCUUGCAUAGUAUUUAGUUA | 0.186 ± 0.018 | 0.0125 ± 0.0036 | 0.0185 ± 0.0065
